Measurements taken from PubChem BioAssay (NCI).
This is part of a sample that, as a whole, favours compounds with a hit. Of some 83,000 tested, about 20% had one in any assay.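 Percent growth is the endpoint: 0 to 100 indicates growth inhibition (40 means 60% inhibition), 0 means no net growth, and negative values indicate cell death.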 Unmarked numbers belong to inactive results. The source made the active and inactive calls. Rule for the calls: active = growth percent below 10; inactive = the rest.

What follows are compounds tested on HL-60(TB) leukemia (assay: NCI-60 one-dose screen, 48 h (100 = growth as untreated, 0 = no growth, -100 = all killed)). Settings: 10 µM unless noted.
`O=C1CCC/C=C\C[C@H]2C=CC(=O)/C2=C/C[C@H](C/C=C\CC(F)(F)F)O1` was tested, and the growth was -16.6% (active). In the case of `O=C(/C=C/c1cc([N+](=O)[O-])ccc1Cl)c1ccccc1`, the growth was 61.7%. With `COc1cc(-c2ccc(-c3ccc(C(=N)N)s3)s2)cc(OC)c1OC` the growth was -56.6% (active). Work on `Cc1ccc2nc(N)nnc2c1` yielded a growth of 125%. `C#CCOC(=O)[C@]1(C)CCC[C@]2(C)[C@H]3C[C@H]4C(C(C)C)=C[C@]3(CC[C@H]21)[C@@H]1C(=O)CCC(=O)[C@@H]14` was tested, and the growth was 64.7%. `CN1C[C@@H](c2ccc(Cl)cc2)[C@]2(NC(=S)N(c3ccc(F)c(Cl)c3)C2=O)[C@@]12C(=O)NC1C=CC(Cl)=C[C@H]12` (some centres undefined) was tested, and the growth was -17.9% (active). With `C=C1C(=O)O[C@H]2[C@H]1CC/C(Cn1cc(-c3cc(C(F)(F)F)cc(C(F)(F)F)c3)nn1)=C\CC[C@@]1(C)O[C@@H]21` the growth was -49.1% (active). `COc1cccc(/C(C#N)=C/c2nc3c(N4CCOCC4)nc(Cl)nc3n2C)c1` was tested, and the growth was -32% (active). With `COc1ccc2c(c1)CC[C@@H]1[C@@H]2CC[C@]2(C)c3c(cc(C#N)c4c3sc3ccccc34)C[C@@H]12` the growth was 91.7%. For `Fc1ccc(Oc2ccc(Nc3ncnc4onc(-c5ccccc5)c34)cc2)cc1`, the growth was 86.9%. For `COc1ccc2nc3cc(Cl)ccc3c(NCCCNCCO)c2c1`, the growth was -14.3% (active). With `C#C[C@@]1(O)[C@@H](CO)O[C@@H](n2cc(C(F)(F)F)c3c(N)ncnc32)[C@@H]1O` the growth was -37.6% (active). `N#Cc1ccc(-c2csc(Nc3ccc4nc5n(c(=O)c4c3)CCC5)n2)cc1` showed a growth of 103%. `Cc1ccc(Nc2c(C(N)=O)cnc3ccc(S(=O)(=O)Nc4cc(C)on4)cc23)cc1` showed a growth of 113%. `CCC(C)(C)c1cc(O)c(C(C)(C)CC)cc1O` was tested, and the growth was -9.67% (active). In the case of `COC(=O)c1ccc2[nH]c(O)c(C(=Nc3ccc(N(C)C(=O)CN4CCN(C)CC4)cc3)c3ccc(N)cc3)c2c1`, the growth was 110%. Work on `CC(c1ccc(-n2cccn2)cc1)c1cnc(N2CCc3ccc(C(N)=O)cc3C2)s1` (centres undefined) yielded a growth of 48.9%. Work on `COc1ccc(NC(=O)/C=C/c2ccc(NC(=O)N3CCCC3)cc2)cn1` yielded a growth of 102%. With `N=C1C=C(N)C(=O)c2ccccc21` the growth was -32.8% (active). In the case of `CO/C(=C1/NC(=O)C(Cc2ccc(O)c(Br)c2)N(C)C(=O)C(C)NC(=O)CCC/C=C(\C)CCC(C)OC1=O)c1ccccc1` (centres undefined), the growth was -58.6% (active). For `COC(=O)CC[C@@H](C)[C@H]1CC[C@H]2[C@@H]3CC[C@@H]4C[C@H](O)CC[C@]4(C)[C@H]3C[C@H](O)[C@]12C`, the growth was 96.9%. Work on `CCOC(=O)C/C(C)=N\O` yielded a growth of 94.5%. In the case of `CC(=O)N(CC(O)CO)c1c(I)c(C(=O)NCCO)c(I)c(C(=O)NCC(O)CO)c1I` (centres undefined), the growth was 92.2%. Work on `COc1ccc(OC)c(/C=C/C(=O)N/N=C/c2ccccc2)c1` yielded a growth of 46.3%. `CC(C)(C)c1cc(O)c(O)c(C(C)(C)C)c1` was tested, and the growth was 4.04% (active). For `CC(CNc1nc(Nc2ccc(Cl)c(Cl)c2)nc(C(Cl)(Cl)Cl)n1)N(C)C` (centres undefined), the growth was -21% (active). `CCCCN(CC)CC(CC)Nc1cc(OC)cc2cccnc12` (centres undefined) gave a growth of 126%. In the case of `O=c1c2cccc3c(Nc4ccccn4)ccc(c32)c2nc3ccccc3n12`, the growth was 62.3%. In the case of `Cc1cc(Nc2ccc(Cl)cc2)nc(NCCCNc2ccnc3cc(Cl)ccc23)n1`, the growth was -76.8% (active). For `OCCS`, the growth was 98.4%. `COc1cccc(/C=N/NC(=S)NC2CC3CCC2C3)c1O` (centres undefined) showed a growth of 71.3%. With `COc1ccc(-c2cc(-c3ccc(OC)c(OC)c3)nc(SCCCCCC(=O)NO)n2)cc1` the growth was -9.93% (active). For `O=C(Nc1cccnc1)c1ccc2ccc3ccc(C(=O)Nc4cccnc4)nc3c2n1`, the growth was 37.1%. With `COc1cc(/C=C2\CN(C)C/C(=C\c3cc(CN4CCCC4)c(O)c(OC)c3)C2=O)cc(CN2CCCC2)c1O` the growth was 43.3%. In the case of `c1ccc(/C(=N\Nc2ccc3ccccc3n2)c2ccccn2)cc1`, the growth was -29.8% (active). With `CCCC(CCC)Oc1ccc(CCCC2=C(O)c3ccccc3C(=O)C2=O)cc1` the growth was 37.5%. With `COc1cc(N2CCC(N3CCN(C)CC3)CC2)ccc1Nc1ncnc(Nc2ccccc2S(=O)(=O)C(C)C)n1` the growth was 102%. With `COc1ncc(-c2ccc3nccc(-c4ccnnc4)c3c2)cc1NS(=O)(=O)c1ccc(F)cc1F` the growth was -13.8% (active). `C=C1C(=O)O[C@H]2[C@H]1CC/C(COC(=O)CSCC(=O)OC/C1=C/CC[C@@]3(C)O[C@H]3[C@H]3OC(=O)C(=C)[C@@H]3CC1)=C\CC[C@@]1(C)O[C@@H]21` was tested, and the growth was -42% (active).
